From PubChem BioAssay (EPA / NIEHS)
“And” between values parts separate entries of the source, which are not always exact repeats. Equal values may be shown once. Inconclusive results are not listed. The source made the active and inactive calls. The calls were made as follows: active = hit-call score of the fitted dose curve at least 0.9, where 1 is the maximum; inconclusive = response in the unintended direction; inactive = score below 0.9.

Target: Androgen Receptor/SRC-1 Co-activator, AR (gene 367) (UniProt P10275)
Test: OT_AR_ARSRC1_0480: Odyssey Thera (OT) 8-hour HEK293T Protein-Complementation Assay for Androgen Receptor/SRC-1 Co-activator (AID 2283354);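 also: hits raise the complementation signal above DMSO so AC50 marks enhancers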
Procedure: OT_AR_ARSRC1_0480 is a cell-based, single-readout assay that uses HEK293T, a human kidney cell line, with measurements taken at 8 hours after chemical dosing in a 384-well plate.OT_AR_ARSRC1_0480 is one of one assay component(s) measured or calculated from the OT_AR_ARSRC1_0480 assay. It is designed to make measurements of protein fragment complementation, a form of binding reporter, as detected with fluorescence intensity signals by Protein-fragment Complementation technology.Data from the assay component OT_AR_ARSRC1_0480 was analyzed into 1 assay endpoint. This assay endpoint, OT_AR_ARSRC1_0480, was analyzed in the positive analysis fitting direction relative to DMSO as the negative control and baseline of activity. Using a type of binding reporter, measures of receptor for gain-of-signal activity can be used to understand the binding at the pathway-level as they relate to the gene AR. Furthermore, this assay endpoint can be referred to as a primary readout, because the performed assay has only produced 1 assay endpoint. To generalize the intended target to other relatable targets, this assay endpoint is annotated to the nuclear receptor intended target family, where the subfamily is steroidal.
Protein-fragment complementation assay, or PCA, is a method for the identification and quantification of protein-protein interactions. In the PCA, the proteins of interest ("bait" and "prey") are each covalently linked to fragments of a third protein (e.g. DHFR, which acts as a "reporter"). Interaction between the bait and the prey proteins brings the fragments of the reporter protein in close proximity to allow them to form a functional reporter protein whose activity can be measured. The OT AR / SRC-1 assay assessed androgen receptor chemical interactions using a rapidly maturing, intensely fluorescent mutant of YFP known as Venus, rationally dissected into two separate fragments. […] Fusion constructs were transfected into HEK293T cells with a (Gly4Ser)2 linker between the AR/SRC-1 and YFP fragment genes to facilitate complementation when interacting proteins bring fragments into close proximity. The construct is stably expressed in HEK293T cells. […] Images were acquired on an Evotec Opera at 2 wavelengths (488 and 635nm), and the ratio of fluorescence in the nucleus relative to fluorescence in the cytoplasm (N/C Ratio) in the 488nm channel was calculated for a minimum of 400 cells per image. Both agonists and antagonists of the AR receptor induce nuclear translocation to varying degrees. […] The OT AR/SRC-1 assay was also run for 16 hours (see description for OT_AR_ARSRC1_0960).

Androgen Receptor/SRC-1 Co-activator, AR (gene 367), sequence (P10275 whole entry, looked up): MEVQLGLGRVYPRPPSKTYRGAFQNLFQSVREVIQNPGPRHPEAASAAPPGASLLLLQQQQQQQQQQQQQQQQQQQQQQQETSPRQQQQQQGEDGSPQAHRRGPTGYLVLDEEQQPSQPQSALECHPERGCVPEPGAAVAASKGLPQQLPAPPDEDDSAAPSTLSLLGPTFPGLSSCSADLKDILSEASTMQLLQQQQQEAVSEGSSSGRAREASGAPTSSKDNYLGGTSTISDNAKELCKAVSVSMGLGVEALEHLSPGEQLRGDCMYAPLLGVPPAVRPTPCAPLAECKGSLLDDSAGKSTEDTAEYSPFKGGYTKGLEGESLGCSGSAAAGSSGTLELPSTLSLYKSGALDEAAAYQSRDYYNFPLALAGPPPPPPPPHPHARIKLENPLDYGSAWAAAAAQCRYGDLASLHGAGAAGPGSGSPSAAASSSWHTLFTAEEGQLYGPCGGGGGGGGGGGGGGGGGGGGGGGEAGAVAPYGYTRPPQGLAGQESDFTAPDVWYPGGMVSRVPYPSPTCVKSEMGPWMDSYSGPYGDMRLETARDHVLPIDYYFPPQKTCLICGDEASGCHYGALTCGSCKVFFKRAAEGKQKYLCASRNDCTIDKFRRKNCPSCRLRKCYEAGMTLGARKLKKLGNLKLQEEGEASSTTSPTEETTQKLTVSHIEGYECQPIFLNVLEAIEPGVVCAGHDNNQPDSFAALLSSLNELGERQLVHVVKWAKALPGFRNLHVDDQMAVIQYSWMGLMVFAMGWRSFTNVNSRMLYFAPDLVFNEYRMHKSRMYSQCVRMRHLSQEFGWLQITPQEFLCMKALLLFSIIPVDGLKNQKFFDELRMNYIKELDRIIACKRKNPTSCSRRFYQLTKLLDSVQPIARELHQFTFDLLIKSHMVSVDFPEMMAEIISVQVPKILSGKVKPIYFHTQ

| Structure (SMILES) | outcome | AC50 |
| --- | --- | --- |
| CN(C)C(=O)Nc1ccc(Cl)c(Cl)c1 | inactive | – |
| O=C(c1ccc(O)cc1O)c1ccc(O)cc1O | – | 11.1 µM (active) and 8.01 µM (active) and 9.37 µM (active) |
| COC(=O)CSc1cc(N=c2sc(=O)n3n2CCCC3)c(F)cc1Cl | inactive | – |
| CCOC(=O)COc1cc(-n2ncc(C(F)(F)F)c(C)c2=O)c(F)cc1Cl | inactive | – |
| C[C@]12CC[C@@H]3c4ccc(O)cc4C[C@@H](CCCCCCCCCS(=O)CCCC(F)(F)C(F)(F)F)[C@H]3[C@@H]1CC[C@@H]2O (some centres not stated) | inactive | – |
| CCCCOCCOCCOCc1cc2c(cc1CCC)OCO2 | inactive | – |
| CSC(=O)c1cccc2nnsc12 | – | 22.4 µM (active) |
| CC(C)(c1ccc(O)cc1)c1ccc(O)cc1 | inactive | – |
| CCOC(=O)C(C)Oc1ccc(Oc2nc3ccc(Cl)cc3o2)cc1 (configuration not stated) | inactive | – |
| CCCN(CCC)C(=O)SCC | inactive | – |
| CC1(C)C(C=C(Cl)Cl)C1C(=O)OCc1cccc(Oc2ccccc2)c1 (configuration not stated) | inactive | – |
| CCCOC(=O)c1ccc(C(=O)OCCC)nc1 | inactive | – |
| N#CSCSc1nc2ccccc2s1 | – | 21.9 µM (active) |
| CCSC(=O)N(CC(C)C)CC(C)C | inactive | – |
| c1ccc2[nH]c(-c3cscn3)nc2c1 | inactive | – |
| O=C(c1ccccc1)C1CCCCC1 | inactive | – |
| Cc1nn(C)c(Oc2ccccc2)c1C=NOCc1ccc(C(=O)OC(C)(C)C)cc1 | inactive | – |
